Screening data (PubChem)
Only some compounds are listed: those with a hit (about 21% of all), similar ones and a draw of the others.
CHX counter: counter-screen hit for Shiga toxin inhibitors, cycloheximide | cell reporter, cycloheximide protein synthesis inhibition counterscreen | max response, % | 300,000 compounds, 12% hits; in the data active = max response mostly above about 13%, no sharp cut-off; inactive = mostly below about 14%; note: read at 38.3 µM for the half of the compounds with a filed dose
Shiga toxin inh: inhibitors of Shiga toxin in Vero cells; Vero cells, Shiga toxin protein synthesis inhibition reporter; inhibition, % at 38.7 µM; 290,000 compounds, 9.2% hits; AID 2315; in the data active = inhibition mostly above about 28%, no sharp cut-off; inactive = mostly below about 43%
Sm TGR block: S. mansoni TGR enzyme inhibition; purified TGR, DTNB reduction, TNB absorbance 405 nm; 360,000 compounds, 3% hits; Potency, µM (series often up to 114 µM), most hits filed as inhibitors; AID 485364; note: nearly all actives have a fitted effect of over 60% in size
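Kinetic colorimetric format: TGR-catalysed, NADPH-driven DTNB reduction monitored via TNB absorbance. Enzyme dispensed at 20 nM; compound exposure 15 min at room temperature before reaction start.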
NS1 inh: influenza NS1 inhibition. Potency, µM (titrated, usually from 46.1 µM). 270,000 compounds, 0.4% hits. AID 2326; calls by dose curve; note: actives are rising curves; nearly all actives have a fitted effect of over 50% in size
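Compounds were scored for reversing the slow growth caused by influenza A NS1 in S. cerevisiae, measured by optical density at 600 nm. Assay medium contained 2% galactose at pH 6.0; NS1-free yeast of the same strain were the positive control.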
Pf growth 96h: P. falciparum growth inhibition at 96 hours; P. falciparum luciferase reporter growth, 96 h; Potency, µM (top dose mostly 28.7 µM), actives largely listed as inhibitors; 320,000 compounds, 6.9% hits
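Plates of compound plus infected erythrocytes (2% hematocrit, 0.05% parasitemia final) incubate 96 hours, 37 C, 5% CO2. Detection reagent added; reduced luminescence from the parasites' luciferase reporter flags inhibition.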
Pf growth 48h: inhibits P. falciparum growth in the first generation, 48 h | P. falciparum luciferase growth in erythrocytes, 48 h | Potency, µM (highest dose often 28.7 µM), hits mostly inhibitors | 310,000 compounds, 5.9% hits | AID 504832
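Luminescence readout; reporter = integrated firefly luciferase in P. falciparum. RBC culture at 2% hematocrit, 0.1% parasitemia final, 37 C/5% CO2; decreased signal taken as growth inhibition.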
Large screens that a line does not name were inactive. Unless noted, calls come from the whole dose curve; as a rule, active = well fitted curve in the direction sought with a large enough effect; inconclusive = small, poorly fitted or top-dose-only effect, or another doubt; inactive = no such curve, though single readings can be large; an effect the other way counts as inactive or inconclusive.

COC(=O)C(NC(=O)CNS(=O)(=O)c1ccc(Br)cc1)c1ccccc1 (centres undefined)	Pf growth 48h 10.4µM (no result: NS1 inh)
CCN(CC(=O)Nc1ccc(NC(C)=O)cc1)C(=O)/C=C/c1ccco1	none (no result: CHX counter, Shiga toxin inh, NS1 inh)
CN(CCNC(=O)Cn1c(=O)sc2ccccc21)Cc1ccccc1	Pf growth 96h 4.7µM (no result: Pf growth 48h)
CCOC(=O)Cc1ccc(NC(=O)N2CCC(CN3CCC(C)CC3)CC2)cc1	none (no result: CHX counter, Shiga toxin inh, NS1 inh, Pf growth 96h, Pf growth 48h)
CCN1CCSc2ccc(C(=O)NCc3ccccc3F)cc21	Pf growth 48h inconclusive
O=C(O)c1ccc(N/N=C2/CCCc3ccccc32)cc1	CHX counter 33.0, Shiga toxin inh 59.3
CCOc1ccc(C(=O)Nc2ccccc2N2CCOCC2)cc1	Pf growth 96h inconclusive, Pf growth 48h inconclusive
CC1(C)CC(=O)C(C2C3=C(CC(C)(C)CC3=O)Oc3ccc4ccccc4c32)C(=O)C1 (centres undefined)	Pf growth 48h inconclusive (no result: Sm TGR block)
CSc1cccc(N2C(=O)N(Cc3ccc([N+](=O)[O-])cc3)c3ccccc3S2(=O)=O)c1	none (no result: CHX counter, Shiga toxin inh, NS1 inh, Pf growth 96h, Pf growth 48h)
CN(C)CCN(C(=O)c1ccc2ccccc2c1)c1nc2cc3c(cc2s1)OCCO3	CHX counter 39.1, Shiga toxin inh 81.9
CCOC(=O)c1cc(CNC(=O)c2c(C)oc3c2CCCC3)c(C)o1	Sm TGR block 22.4µM, Pf growth 96h inconclusive, Pf growth 48h inconclusive
CCc1cccc(NC(=O)c2ccc(NC(=O)N3CCSc4ncccc43)cc2)c1	none (no result: CHX counter, Shiga toxin inh, NS1 inh, Pf growth 96h, Pf growth 48h)
Cc1ccccc1Oc1ccc(Oc2ccccc2C)nn1	CHX counter 30.7, Shiga toxin inh 116.4, Pf growth 48h inconclusive
O=C(Cc1ccc(Br)cc1)NC1CCCc2ccccc21 (centres undefined)	none
CCOc1ccccc1NC(=O)COc1cccc(-n2cnnn2)c1	Pf growth 96h inconclusive
O=C1CC[C@@H](CN(Cc2ccccn2)Cc2nc(Cc3ccccc3)no2)N1	Pf growth 96h 17µM
COc1ccc(N=CC2=C(O)CC(C)(C)CC2=O)cc1	CHX counter 36, Shiga toxin inh 65 (no result: Pf growth 48h)
COC(=O)c1sc(NC(=O)CSc2nnnn2C)nc1C	CHX counter 29, Shiga toxin inh 121, Pf growth 96h inconclusive
COc1ccccc1C(=O)C1CCCN(C(=O)CCC(=O)c2ccccc2)C1 (centres undefined)	CHX counter 12.4, Pf growth 96h inconclusive
C/C(CCN1CCCCc2nc(C)c(C)cc21)=N\OC[C@@H](O)[C@H]1O[C@@H]2OC(C)(C)O[C@@H]2[C@H]1O	none
Cn1cc(S(=O)(=O)N2CCCCC2)cc1C(=O)N1CCN(c2ccccc2F)CC1	none (no result: CHX counter, Shiga toxin inh, NS1 inh, Pf growth 96h, Pf growth 48h)
S=C(NCCc1ccccc1)Nc1ccc(Cl)cc1	CHX counter 53
CC(=O)N1c2ccc(S(=O)(=O)NCC3CCC(C(=O)Nc4cccc(C)n4)CC3)cc2CC1C (centres undefined)	Pf growth 96h inconclusive, Pf growth 48h inconclusive
Cc1ccc2nc(N(CCN(C)C)C(=O)c3ccc4ccccc4c3)sc2c1	none
COc1ccc(CNC(=O)c2ccc3c(c2)N(C)C(=O)CS3=O)cc1 (centres undefined)	NS1 inh 14µM (no result: Pf growth 48h)
O=C(Nc1ccc([N+](=O)[O-])cc1)c1cc(Cl)sc1Cl	Shiga toxin inh 27.4, Pf growth 96h inconclusive
CCCOc1ccccc1NC(=O)/C=C/C(N)=O	CHX counter 13, Sm TGR block 3.2µM (no result: Pf growth 48h)
CN(C)C(/C=C/Nc1ccc(O)cc1)=C(C#N)C#N	Pf growth 96h 9.3µM, Pf growth 48h inconclusive (no result: NS1 inh)
COC(=O)C1CCN(C(=O)c2cc3c(=O)n4cccc(C)c4nc3n2Cc2ccccc2)CC1	Pf growth 96h 4.1µM, Pf growth 48h 5.9µM
O=C(N/N=C\c1ccc(Cl)cc1Cl)c1sccc1-n1cccc1	Pf growth 96h inconclusive
O=C1Nc2cc(C(=O)NCCCN3CCCC3)ccc2S/C1=C\c1ccccc1	Pf growth 48h 9.3µM
O=C(NCc1ccccc1)C1=C[C@@H](c2csc3ccccc23)C[C@@H](OCCCCO)O1	Pf growth 96h inconclusive, Pf growth 48h inconclusive
COc1ccc(-c2nc(CN3CCN(Cc4cccc(Cl)c4)CC3)c(C)o2)cc1	none (no result: Shiga toxin inh)
Fc1ccc(N2CCN(C(c3cccs3)c3nnnn3CCc3ccccc3)CC2)cc1 (centres undefined)	Pf growth 48h 13µM
CN(C)S(=O)(=O)N1CCc2ccc(NC(=O)c3ccc(C(F)(F)F)cc3)cc2C1	CHX counter 27, Pf growth 96h 13µM (no result: Shiga toxin inh)
O=C(Nc1cccc(C(F)(F)F)c1)c1cc[n+]([O-])cc1	none
CCOC(=O)c1c(NC(=O)/C=C\C(=O)O)sc(C)c1-c1ccccc1	Pf growth 48h inconclusive (no result: Sm TGR block)
CCN(CC(=O)Nc1ccc(C(C)=O)cc1)CC(=O)Nc1ccccc1C(F)(F)F	Sm TGR block 31.6µM (no result: NS1 inh)
COc1ccc(NC(=O)CCN2CCN(CCO)CC2)c(OC)c1	none (no result: CHX counter, Shiga toxin inh, NS1 inh, Pf growth 96h, Pf growth 48h)
